According to the supplement of paper PMC12669032:
Values without a mark were called inactive.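 Rule for the calls: active = AUC reduced over 20% with Padj below 0.05 in at least 2 of 3 replicates; inactive = otherwise.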

Each molecule was assayed on Parabacteroides distasonis (assay: growth AUC relative to DMSO control (median of replicates) (fraction); higher = more growth (less inhibition), active = hit call of the paper). Conditions: 20 µM; 24 h.
Outline: (§1)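 For each compound at 20 µM (1% DMSO), gut bacterial monocultures seeded at OD600 0.05 grew anaerobically in mGAM at 37 °C in round-bottom 96-well plates. Hourly OD600 readings over 24 h gave growth curves whose minimum OD was set to 0. Area under these curves was normalised to the plate median of solvent-only wells, or to row and column medians on the industrial chemical plate. Values are medians of three biological replicates grown on separate days.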

In order of rising “growth AUC” value:
1. O=NN(CCO)CCO  0.861
2. CCCSP(=O)(OCC)Oc1ccc(Br)cc1Cl (stereo not drawn)  0.871
3. OC(c1ccc(Cl)cc1)(c1cncnc1)c1ccccc1Cl (stereo not drawn)  0.886
4. CO/C=C(/C(=O)OC)c1ccccc1Oc1cc(Oc2ccccc2C#N)ncn1  0.9
5. C=CCC1=C(C)C(OC(=O)[C@@H]2[C@@H](C=C(C)C)C2(C)C)CC1=O (stereo partly drawn)  0.9
6. CCOP(=S)(OCC)SCSc1ccc(Cl)cc1  0.911
7. C[Si](Cn1cncn1)(c1ccc(F)cc1)c1ccc(F)cc1  0.915
8. C1CCC(NC2CCCCC2)CC1.O=NO  0.936
9. Clc1cc(Cl)c(Cl)c(Cl)c1  0.953
10. CC1(C)C(C=C(Cl)Cl)C1C(=O)OC(C#N)c1ccc(F)c(Oc2ccccc2)c1 (mixture of isomers)  0.96
11. O=C(NCCc1ncc(C(F)(F)F)cc1Cl)c1ccccc1C(F)(F)F  0.96
12. CCCCOCN(C(=O)CCl)c1c(CC)cccc1CC  0.963
13. CCOC(=O)Nc1cccc(OC(=O)Nc2ccccc2)c1  0.967
14. C=CC(N)=O  0.976
15. CNC(=O)Oc1cc(C)c(N(C)C)c(C)c1  0.988
16. CNC(=O)O/N=C(\SC)C(=O)N(C)C  0.99
17. c1ccc2c(c1)cc1ccc3cccc4ccc2c1c34  0.994
18. CNC(=O)/C(=N/OC)c1ccccc1Oc1ccccc1  0.995
19. O=C(O)C(Cl)Cl  0.998
20. COC(=O)c1ccccc1CS(=O)(=O)NC(=O)Nc1nc(OC)cc(OC)n1  0.998
21. CCOP(=S)(OCC)Oc1ccc(S(C)=O)cc1 (stereo not drawn)  1
22. Clc1cccc(C(Cl)(Cl)Cl)n1  1
23. Cc1cc(Cl)ccc1OCC(=O)O  1.01
24. CC(C)(COCc1cccc(Oc2ccccc2)c1)c1ccc(OC(F)(F)Br)cc1  1.01
25. COP(=O)(OC)Oc1ccc(S(C)(=O)=O)c(C)c1  1.02
26. COP(=O)(OC)Oc1ccc(SC)c(C)c1  1.02
27. CCc1cccc(C)c1N(C(=O)CCl)C(C)COC (stereo not drawn)  1.03
28. COP(=S)(OC)Oc1ccc(S(C)=O)c(C)c1 (stereo not drawn)  1.03
29. CN(C)C(CSC(N)=O)CSC(N)=O.Cl  1.04
30. CCOP(=O)(NC(C)C)Oc1ccc(S(C)(=O)=O)c(C)c1 (stereo not drawn)  1.06
31. CCCCN(CC)c1c([N+](=O)[O-])cc(C(F)(F)F)cc1[N+](=O)[O-]  1.06
32. O=C1c2ccccc2C(=O)N1SC(Cl)(Cl)Cl  1.06
33. O=C(NC(=O)c1c(F)cccc1F)Nc1ccc(Cl)cc1  1.07

`CC(=O)CC(c1ccc(Cl)cc1)c1c(O)c2ccccc2oc1=O` (stereo not drawn) was tested, and the “growth AUC” value was 0.787 (active).
For `Clc1ccc(C(c2ccc(Cl)cc2)C(Cl)(Cl)Cl)cc1`, the “growth AUC” value was 0.258 (active).
With `O=c1oc2ccccc2c(O)c1C(CC(O)c1ccc(-c2ccc(Br)cc2)cc1)c1ccccc1` (stereo not drawn) the “growth AUC” value was 0.516 (active).
In the case of `Oc1ccc(Cl)cc1Cc1cc(Cl)ccc1O`, the “growth AUC” value is reported as 0.0176 (active).
For `O=[N+]([O-])c1ccc(Oc2ccc(Cl)cc2Cl)cc1`, the “growth AUC” value was 0.655 (active).
With `CCCCOC(=O)c1ccccc1C(=O)OCCCC` the “growth AUC” value was 0.759 (active).

What follows are molecules tested on Parabacteroides merdae in the same assay as above. Conditions: 20 µM; 24 h.
Outline: as §1

In order of falling “growth AUC” value:
1. O=C1c2ccccc2C(=O)N1SC(Cl)(Cl)Cl  1.05
2. COP(=O)(OC)Oc1ccc(SC)c(C)c1  1.05
3. CCOP(=O)(NC(C)C)Oc1ccc(S(C)(=O)=O)c(C)c1 (stereo not drawn)  1.04
4. Cc1cc(Cl)ccc1OCC(=O)O  1.04
5. CN(C)C(CSC(N)=O)CSC(N)=O.Cl  1.04
6. O=NN(CCO)CCO  1.04
7. O=C(O)C(Cl)Cl  1.03
8. CCOP(=S)(OCC)Oc1ccc(S(C)=O)cc1 (stereo not drawn)  1
9. CCCCN(CC)c1c([N+](=O)[O-])cc(C(F)(F)F)cc1[N+](=O)[O-]  1
10. COC(=O)c1ccccc1CS(=O)(=O)NC(=O)Nc1nc(OC)cc(OC)n1  1
11. C=CCC1=C(C)C(OC(=O)[C@@H]2[C@@H](C=C(C)C)C2(C)C)CC1=O (stereo partly drawn)  0.999
12. CNC(=O)/C(=N/OC)c1ccccc1Oc1ccccc1  0.997
13. CNC(=O)Oc1cc(C)c(N(C)C)c(C)c1  0.997
14. O=C(NCCc1ncc(C(F)(F)F)cc1Cl)c1ccccc1C(F)(F)F  0.996
15. COP(=O)(OC)Oc1ccc(S(C)(=O)=O)c(C)c1  0.995
16. CCCSP(=O)(OCC)Oc1ccc(Br)cc1Cl (stereo not drawn)  0.994
17. C=CC(N)=O  0.993
18. CCc1cccc(C)c1N(C(=O)CCl)C(C)COC (stereo not drawn)  0.991
19. O=C(NC(=O)c1c(F)cccc1F)Nc1ccc(Cl)cc1  0.99
20. COP(=S)(OC)Oc1ccc(S(C)=O)c(C)c1 (stereo not drawn)  0.988
21. CC(C)(COCc1cccc(Oc2ccccc2)c1)c1ccc(OC(F)(F)Br)cc1  0.979
22. CCOP(=S)(OCC)SCSc1ccc(Cl)cc1  0.977
23. CCCCOCN(C(=O)CCl)c1c(CC)cccc1CC  0.976
24. c1ccc2c(c1)cc1ccc3cccc4ccc2c1c34  0.974
25. CNC(=O)O/N=C(\SC)C(=O)N(C)C  0.973
26. Clc1cccc(C(Cl)(Cl)Cl)n1  0.967
27. O=[N+]([O-])c1ccc(Oc2ccc(Cl)cc2Cl)cc1  0.967
28. C[Si](Cn1cncn1)(c1ccc(F)cc1)c1ccc(F)cc1  0.964
29. CCCCOC(=O)c1ccccc1C(=O)OCCCC  0.964
30. CO/C=C(/C(=O)OC)c1ccccc1Oc1cc(Oc2ccccc2C#N)ncn1  0.955
31. CC(=O)CC(c1ccc(Cl)cc1)c1c(O)c2ccccc2oc1=O (stereo not drawn)  0.954
32. CCOC(=O)Nc1cccc(OC(=O)Nc2ccccc2)c1  0.949
33. Clc1cc(Cl)c(Cl)c(Cl)c1  0.941
34. CC1(C)C(C=C(Cl)Cl)C1C(=O)OC(C#N)c1ccc(F)c(Oc2ccccc2)c1 (mixture of isomers)  0.937

In the case of `Clc1ccc(C(c2ccc(Cl)cc2)C(Cl)(Cl)Cl)cc1`, the “growth AUC” value is reported as 0.69 (active).
In the case of `O=c1oc2ccccc2c(O)c1C(CC(O)c1ccc(-c2ccc(Br)cc2)cc1)c1ccccc1` (stereo not drawn), the “growth AUC” value is reported as 0.25 (active).
`C1CCC(NC2CCCCC2)CC1.O=NO` was tested, and the “growth AUC” value was 0.753 (active).
In the case of `Oc1ccc(Cl)cc1Cc1cc(Cl)ccc1O`, the “growth AUC” value is reported as 0.0937 (active).
With `OC(c1ccc(Cl)cc1)(c1cncnc1)c1ccccc1Cl` (stereo not drawn) the “growth AUC” value was 0.299 (active).
